This note sets out measurements from paper PMC7862700, “An all-to-all approach to the identification of sequence-specific readers for epigenetic DNA modifications on cytosine”.

What all share (test): DAPPL (digital affinity profiling via proximity ligation, sequencing); 10 mM Tris-HCl pH 7.5, 50 mM NaCl, 1 mM DTT, 4% glycerol, room temperature, 30 min; GST-TFs on glutathione beads, 16-mer random dsDNA library, 0.1% formaldehyde crosslink after washing; high values mean tight binding
Common to all, as to settings: protein: recombinant; tags: N-terminal GST; dsDNA, one strand shown

The target of one test is T1, FLI1 (Homo sapiens, UniProt Q01543 1-452).
T1 sequence: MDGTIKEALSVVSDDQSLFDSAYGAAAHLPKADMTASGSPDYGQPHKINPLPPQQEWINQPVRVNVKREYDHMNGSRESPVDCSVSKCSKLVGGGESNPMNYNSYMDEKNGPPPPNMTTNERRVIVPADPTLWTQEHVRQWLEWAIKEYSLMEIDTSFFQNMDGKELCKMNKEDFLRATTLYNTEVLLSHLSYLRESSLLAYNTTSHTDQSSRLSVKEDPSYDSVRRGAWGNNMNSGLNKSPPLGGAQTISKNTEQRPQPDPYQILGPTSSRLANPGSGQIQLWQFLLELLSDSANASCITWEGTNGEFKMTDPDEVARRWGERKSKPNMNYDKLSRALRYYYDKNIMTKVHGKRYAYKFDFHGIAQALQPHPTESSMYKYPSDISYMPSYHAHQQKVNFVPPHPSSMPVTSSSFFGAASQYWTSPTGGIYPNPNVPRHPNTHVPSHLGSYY
The gist of the method:
(§1)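 Yeast served to express human transcription factors as GST fusions, which were then captured on glutathione beads and labelled with DNA barcodes. Pooled with a tag-only sample, they were incubated with 200 nmole of a 16-mer random double-stranded DNA library for 30 min at room temperature in Tris/NaCl/DTT/glycerol buffer, washed, crosslinked with 0.1% formaldehyde, ligated by proximity, amplified by PCR and sequenced. Dividing each hexamer's read frequency for a factor by its frequency for the tag-only sample gives the binding signal.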

In another test the target is T2, ELK1 (Homo sapiens, UniProt P19419 1-428).
T2 sequence: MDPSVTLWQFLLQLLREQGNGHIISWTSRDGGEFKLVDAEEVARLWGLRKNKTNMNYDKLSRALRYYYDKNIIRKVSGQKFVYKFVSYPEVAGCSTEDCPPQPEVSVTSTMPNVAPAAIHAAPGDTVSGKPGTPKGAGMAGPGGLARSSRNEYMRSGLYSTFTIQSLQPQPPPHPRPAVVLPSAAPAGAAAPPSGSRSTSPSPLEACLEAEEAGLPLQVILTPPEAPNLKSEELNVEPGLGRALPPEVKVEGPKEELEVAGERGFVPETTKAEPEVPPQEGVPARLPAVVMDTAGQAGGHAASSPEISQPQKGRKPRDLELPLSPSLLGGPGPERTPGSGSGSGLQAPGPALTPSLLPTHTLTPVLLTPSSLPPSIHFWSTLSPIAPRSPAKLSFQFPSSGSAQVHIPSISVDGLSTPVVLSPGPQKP
The gist of the method: as §1

The target of a further test is T3, GABPA (Homo sapiens, UniProt Q06546 1-454).
T3 sequence: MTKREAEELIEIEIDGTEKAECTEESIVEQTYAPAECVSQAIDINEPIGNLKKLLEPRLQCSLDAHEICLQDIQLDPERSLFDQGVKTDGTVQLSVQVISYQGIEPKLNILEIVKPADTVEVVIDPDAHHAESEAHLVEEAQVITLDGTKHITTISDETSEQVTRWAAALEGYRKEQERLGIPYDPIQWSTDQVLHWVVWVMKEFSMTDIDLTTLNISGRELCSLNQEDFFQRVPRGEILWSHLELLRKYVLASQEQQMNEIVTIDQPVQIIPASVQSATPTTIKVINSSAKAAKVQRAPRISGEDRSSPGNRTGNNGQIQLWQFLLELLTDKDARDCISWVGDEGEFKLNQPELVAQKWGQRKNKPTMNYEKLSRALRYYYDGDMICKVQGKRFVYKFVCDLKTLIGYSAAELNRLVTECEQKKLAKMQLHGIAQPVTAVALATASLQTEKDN
The essentials:
as §1

The target in another test is T4, ERG (Homo sapiens, UniProt P11308 1-479).
T4 sequence: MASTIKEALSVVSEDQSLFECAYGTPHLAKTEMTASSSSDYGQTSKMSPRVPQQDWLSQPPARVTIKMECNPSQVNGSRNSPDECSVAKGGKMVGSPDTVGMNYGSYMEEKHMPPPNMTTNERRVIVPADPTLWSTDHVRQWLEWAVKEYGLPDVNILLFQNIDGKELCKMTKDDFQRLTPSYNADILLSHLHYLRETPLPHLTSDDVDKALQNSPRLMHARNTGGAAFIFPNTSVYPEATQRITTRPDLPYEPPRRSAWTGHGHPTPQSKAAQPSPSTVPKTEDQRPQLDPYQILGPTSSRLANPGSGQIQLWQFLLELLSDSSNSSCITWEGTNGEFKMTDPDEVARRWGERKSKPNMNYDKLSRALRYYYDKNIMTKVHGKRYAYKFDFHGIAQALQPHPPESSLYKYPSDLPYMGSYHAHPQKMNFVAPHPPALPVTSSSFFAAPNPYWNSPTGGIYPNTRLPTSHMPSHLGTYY
The essentials:
as §1

For a further test, the target named is ELF1 (Homo sapiens, UniProt P32519 1-619). The gist of the method: as §1
Sequence of ELF1 (P32519 whole entry): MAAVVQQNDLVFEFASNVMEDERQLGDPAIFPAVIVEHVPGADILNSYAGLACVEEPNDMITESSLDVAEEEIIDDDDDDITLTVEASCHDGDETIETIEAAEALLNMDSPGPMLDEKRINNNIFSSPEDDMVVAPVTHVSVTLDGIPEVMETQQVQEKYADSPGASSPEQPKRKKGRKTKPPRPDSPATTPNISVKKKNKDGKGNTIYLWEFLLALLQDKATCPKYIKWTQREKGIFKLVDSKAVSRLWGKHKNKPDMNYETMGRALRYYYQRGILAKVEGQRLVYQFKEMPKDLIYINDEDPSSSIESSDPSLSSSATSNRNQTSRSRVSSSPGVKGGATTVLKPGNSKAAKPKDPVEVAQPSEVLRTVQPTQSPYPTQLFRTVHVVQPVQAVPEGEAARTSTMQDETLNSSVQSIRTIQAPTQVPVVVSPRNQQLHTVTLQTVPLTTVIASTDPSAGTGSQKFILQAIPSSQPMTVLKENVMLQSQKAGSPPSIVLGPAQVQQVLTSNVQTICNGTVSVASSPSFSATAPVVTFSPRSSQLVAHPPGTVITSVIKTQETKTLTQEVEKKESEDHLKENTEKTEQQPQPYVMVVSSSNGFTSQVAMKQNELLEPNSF
For the next test, the target named is T5, EHF (Homo sapiens, UniProt Q9NZC4 1-300).
T5 sequence: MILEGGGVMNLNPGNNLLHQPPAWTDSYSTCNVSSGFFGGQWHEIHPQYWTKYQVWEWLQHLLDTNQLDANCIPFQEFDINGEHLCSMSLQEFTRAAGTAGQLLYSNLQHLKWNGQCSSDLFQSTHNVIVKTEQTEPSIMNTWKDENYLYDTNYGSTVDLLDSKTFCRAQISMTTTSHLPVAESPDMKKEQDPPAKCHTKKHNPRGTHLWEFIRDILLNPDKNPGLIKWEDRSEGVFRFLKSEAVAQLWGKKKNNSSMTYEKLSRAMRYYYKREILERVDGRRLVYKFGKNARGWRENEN
The gist of the method: as §1

For a further test, the target named is SPI1 (Homo sapiens, UniProt P17947 1-270). The essentials:
as §1

Another test deals with SPIB (Homo sapiens, UniProt Q01892 1-262). The essentials: as §1
Sequence of SPIB (Q01892 whole entry): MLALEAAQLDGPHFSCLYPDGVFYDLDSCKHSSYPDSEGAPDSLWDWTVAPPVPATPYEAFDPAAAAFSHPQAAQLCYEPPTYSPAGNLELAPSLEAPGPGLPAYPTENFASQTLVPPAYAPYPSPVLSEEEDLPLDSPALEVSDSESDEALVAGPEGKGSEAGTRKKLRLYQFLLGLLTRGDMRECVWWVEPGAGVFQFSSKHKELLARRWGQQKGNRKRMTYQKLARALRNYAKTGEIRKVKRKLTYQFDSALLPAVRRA
The target in the next test is T6, ELK3 (Homo sapiens, UniProt P41970 1-407).
T6 sequence: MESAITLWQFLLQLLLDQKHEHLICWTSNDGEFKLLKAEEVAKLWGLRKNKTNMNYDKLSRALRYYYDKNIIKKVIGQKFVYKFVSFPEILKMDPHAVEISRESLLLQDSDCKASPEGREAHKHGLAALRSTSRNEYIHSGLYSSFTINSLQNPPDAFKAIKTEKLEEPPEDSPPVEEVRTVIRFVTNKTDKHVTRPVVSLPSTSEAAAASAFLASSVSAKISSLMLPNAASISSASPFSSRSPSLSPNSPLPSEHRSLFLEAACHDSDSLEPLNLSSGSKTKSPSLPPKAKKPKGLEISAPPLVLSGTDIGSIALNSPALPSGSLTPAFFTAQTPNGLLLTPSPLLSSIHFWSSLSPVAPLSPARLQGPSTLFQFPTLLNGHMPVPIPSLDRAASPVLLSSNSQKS
The gist of the method: as §1

For the sequence GAATAA, the binding signal with FLI1 was 1.01 fold enrichment (6-mer frequency, TF over GST control); in the test with ELK1, 1.08 fold enrichment (6-mer frequency, TF over GST control); with GABPA it was 1.07 fold enrichment (6-mer frequency, TF over GST control); with ERG, 1.06 fold enrichment (6-mer frequency, TF over GST control); in the test with ELF1, 1.09 fold enrichment (6-mer frequency, TF over GST control); with EHF it was 1.09 fold enrichment (6-mer frequency, TF over GST control). The binding signal was 1.03 fold enrichment (6-mer frequency, TF over GST control) with SPI1; 1.11 fold enrichment (6-mer frequency, TF over GST control) in the test with SPIB; 1.17 fold enrichment (6-mer frequency, TF over GST control) in the test with ELK3.
In the case of CAAATA, the binding signal with FLI1 was 1.04 fold enrichment (6-mer frequency, TF over GST control); with ELK1 it was 1.13 fold enrichment (6-mer frequency, TF over GST control); with GABPA, 1.18 fold enrichment (6-mer frequency, TF over GST control); in the test with ERG, 1.19 fold enrichment (6-mer frequency, TF over GST control); with ELF1, 1.17 fold enrichment (6-mer frequency, TF over GST control); with EHF, 1.14 fold enrichment (6-mer frequency, TF over GST control). For the same sequence, the binding signal is 1.14 fold enrichment (6-mer frequency, TF over GST control) with SPI1; 1.19 fold enrichment (6-mer frequency, TF over GST control) with SPIB; 1.11 fold enrichment (6-mer frequency, TF over GST control) with ELK3.
With ATTGAC, the binding signal was 1.18 fold enrichment (6-mer frequency, TF over GST control) with FLI1; 1.21 fold enrichment (6-mer frequency, TF over GST control) with ELK1; 1.22 fold enrichment (6-mer frequency, TF over GST control) in the test with GABPA; 1.19 fold enrichment (6-mer frequency, TF over GST control) with ERG; 1.19 fold enrichment (6-mer frequency, TF over GST control) in the test with ELF1; 1.22 fold enrichment (6-mer frequency, TF over GST control) in the test with EHF. Besides, the binding signal is 1.14 fold enrichment (6-mer frequency, TF over GST control) with SPI1; 1.2 fold enrichment (6-mer frequency, TF over GST control) with SPIB; 1.16 fold enrichment (6-mer frequency, TF over GST control) with ELK3.
In the case of CCACTT, the binding signal was 1.86 fold enrichment (6-mer frequency, TF over GST control) in the test with FLI1; 1.86 fold enrichment (6-mer frequency, TF over GST control) with ELK1; 1.81 fold enrichment (6-mer frequency, TF over GST control) in the test with GABPA; 2.02 fold enrichment (6-mer frequency, TF over GST control) with ERG; 1.85 fold enrichment (6-mer frequency, TF over GST control) with ELF1; 1.93 fold enrichment (6-mer frequency, TF over GST control) with EHF. Also, the binding signal is 2.41 fold enrichment (6-mer frequency, TF over GST control) with SPI1; 1.74 fold enrichment (6-mer frequency, TF over GST control) with SPIB; 1.83 fold enrichment (6-mer frequency, TF over GST control) with ELK3.
Regarding GTAAAC, the binding signal was 1.16 fold enrichment (6-mer frequency, TF over GST control) with FLI1; 1.26 fold enrichment (6-mer frequency, TF over GST control) with ELK1; 1.26 fold enrichment (6-mer frequency, TF over GST control) in the test with GABPA; 1.19 fold enrichment (6-mer frequency, TF over GST control) in the test with ERG; 1.17 fold enrichment (6-mer frequency, TF over GST control) with ELF1; 1.25 fold enrichment (6-mer frequency, TF over GST control) with EHF. In addition, the binding signal was 1.25 fold enrichment (6-mer frequency, TF over GST control) in the test with SPI1; 1.25 fold enrichment (6-mer frequency, TF over GST control) with SPIB; 1.25 fold enrichment (6-mer frequency, TF over GST control) with ELK3.
Consider ACTATG, for which the binding signal with FLI1 was 1.23 fold enrichment (6-mer frequency, TF over GST control); in the test with ELK1, 1.28 fold enrichment (6-mer frequency, TF over GST control); with GABPA it was 1.37 fold enrichment (6-mer frequency, TF over GST control); with ERG, 1.19 fold enrichment (6-mer frequency, TF over GST control); with ELF1, 1.21 fold enrichment (6-mer frequency, TF over GST control); in the test with EHF, 1.25 fold enrichment (6-mer frequency, TF over GST control). Besides, the binding signal with SPI1 was 1.14 fold enrichment (6-mer frequency, TF over GST control); with SPIB it was 1.31 fold enrichment (6-mer frequency, TF over GST control); in the test with ELK3, 1.2 fold enrichment (6-mer frequency, TF over GST control).
In the case of CTAATT, the binding signal in the test with FLI1 is 1.35 fold enrichment (6-mer frequency, TF over GST control); with ELK1 it was 1.2 fold enrichment (6-mer frequency, TF over GST control); in the test with GABPA it was 1.33 fold enrichment (6-mer frequency, TF over GST control); in the test with ERG, 1.36 fold enrichment (6-mer frequency, TF over GST control); in the test with ELF1, 1.43 fold enrichment (6-mer frequency, TF over GST control); with EHF, 1.33 fold enrichment (6-mer frequency, TF over GST control). Also, the binding signal with SPI1 is 1.3 fold enrichment (6-mer frequency, TF over GST control); with SPIB, 1.37 fold enrichment (6-mer frequency, TF over GST control); with ELK3, 1.4 fold enrichment (6-mer frequency, TF over GST control).
Take AACTCC: the binding signal with FLI1 was 1.47 fold enrichment (6-mer frequency, TF over GST control); with ELK1, 1.29 fold enrichment (6-mer frequency, TF over GST control); with GABPA, 1.39 fold enrichment (6-mer frequency, TF over GST control); in the test with ERG, 1.32 fold enrichment (6-mer frequency, TF over GST control); with ELF1, 1.35 fold enrichment (6-mer frequency, TF over GST control); with EHF, 1.3 fold enrichment (6-mer frequency, TF over GST control). Further, the binding signal is 1.34 fold enrichment (6-mer frequency, TF over GST control) with SPI1; 1.32 fold enrichment (6-mer frequency, TF over GST control) with SPIB; 1.38 fold enrichment (6-mer frequency, TF over GST control) in the test with ELK3.
